The record followed here is PubChem BioAssay (Tox21).

Test [1] in a line: qHTS assay to identify small molecule agonists of the vitamin D receptor (VDR) signaling pathway - cell viability counter screen (AID 743224). Note: series mostly up to about 63 µM; nearly all actives have a fitted effect of over 50% in size. In short, it runs like this:
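VDR-bla cells were preincubated 4 h at 37C/5% CO2, then exposed to compounds for 16 h. After the 2 h room-temperature bla FRET read, CellTiter-Glo was added to the same wells and luminescence read after 30 min.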

The nature of test [2]: qHTS assay to identify small molecule antagonists of the vitamin D receptor (VDR) signaling pathway - cell viability counter screen (AID 743225). Note: nearly all actives have a fitted effect of over 50% in size. In short, it runs like this: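 Viability counter screen run in the same wells as the beta-lactamase reporter assay: HEK 293T VDR-UAS-bla cells, 16 h compound exposure at 37C with 3 nM (final) 1-alpha,25-dihydroxyvitamin D3. CellTiter-Glo luminescence, 30 min, room temperature.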

A short description of test [3]: qHTS assay to identify small molecule agonists of the NFkB signaling pathway (AID 1159509; active = well fitted curve in the direction sought with a large enough effect in the signal ratio in the repeat runs, not every such curve was filed as active; the % refers to the signal ratio; note: series mostly up to about 61 µM). The essentials: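 ME-180 NFkB-bla, 2,000 cells/well, overnight plating; cpd pinned in DMSO, 5 h 37 C; B/G FRET substrate 1.5 h RT; ex 405, em 460/530 nm.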
Background: qHTS replaces the single test concentration by a dilution series.

A short description of test [4]: qHTS assay to identify small molecule agonists of the NFkB signaling pathway - cell viability counter screen (AID 1159515; calls by dose curve; note: series mostly up to about 61 µM; nearly all actives have a fitted effect of over 55% in size). In short, it runs like this: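 NFkB-bla ME-180 cells, 2,000/well, were plated overnight at 37 C, 5% CO2, then exposed to compounds in DMSO for 5 hr. After the bla FRET read, CellTiter-Glo was added to the same wells; luminescence was read after 30 min at room temperature.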

Test [5] in a line: qHTS assay to identify small molecule agonists of the endoplasmic reticulum stress response signaling pathway - cell viability counter screen (AID 1159517; calls by dose curve; note: series mostly up to about 61 µM; nearly all actives have a fitted effect of over 50% in size). The essentials:
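ESRE-bla HeLa cells, 1,500 per well, seeded overnight then treated with compounds for 5 hr at 37 C. After the beta-lactamase read, viability in the same wells is measured by CellTiter-Glo luminescence after 30 min at room temperature.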

Test [6] in a line: qHTS assay to identify small molecule antagonists of the retinoid-related orphan receptor gamma (ROR-gamma) signaling pathway - cell viability counter screen (AID 1159520). Note: nearly all actives have a fitted effect of over 50% in size. The essentials:
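Tet-on ROR gamma CHO cells were given compounds for 2 hr, then doxycycline hyclate at 1 uM final, and incubated 16 hr at 37 C. Viability was measured as ATP content by CellTiter-Glo luminescence.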

Test [7] has as its target Nuclear receptor ROR-gamma (Homo sapiens) (UniProt P51449). The test is described as follows: qHTS assay to identify small molecule antagonists of the retinoid-related orphan receptor gamma (ROR-gamma) signaling pathway (AID 1159521). In short, it runs like this:
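Luminescence readout (ONE-Glo, 30 min RT) after 16 h doxycycline induction; loss of signal scored as antagonism. CHO cells with TET-inducible RORγ and RORE-LUC reporter; compounds added 2 h before 1 uM final doxycycline.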

Test [8] can be described thus: qHTS assay to identify small molecule agonists of the AP-1 signaling pathway - cell viability counter screen (AID 1159525; calls by dose curve; note: nearly all actives have a fitted effect of over 55% in size). In short, it runs like this:
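AP-1-bla ME-180 cells in Opti-MEM with 0.5% dialyzed FBS, compound exposure 5 h at 37 C in 15-point titration. Viability read in the same wells as ATP content by CellTiter-Glo luminescence, normalised to tetra-n-octylammonium bromide and DMSO controls.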

A short description of test [9]: qHTS assay to identify small molecule agonists of the AP-1 signaling pathway (AID 1159526; calls by dose curve).
Test [10] concerns the target Retinoic acid receptor RXR-alpha (Homo sapiens) (UniProt P19793). Briefly: qHTS assay to identify small molecule agonists of the RXR signaling pathway (AID 1159527; calls by dose curve; note: nearly all actives have a fitted effect of over 35% in size). In short, it runs like this: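 Agonist mode; 9-cis retinoic acid positive control. HEK 293T UAS-bla reporter cells, 2% charcoal-stripped FBS, 16 hr compound exposure at 37 C/5% CO2. LiveBLAzer B/G FRET substrate 2 hr RT; ex 405, em 460/530 nm.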

Test [11] can be described thus: qHTS assay to identify small molecule agonists of the RXR signaling pathway - cell viability counter screen (AID 1159529). In short, it runs like this: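 Luminescence from CellTiter-Glo (30 min, RT) measured viability in the same wells as the beta-lactamase reporter readout. Cells: GeneBLAzer RXR-alpha HEK 293T, 2% charcoal-stripped FBS. Compound exposure 16 hr, 37 C.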

Test [12] is described as follows: qHTS assay to identify small molecule antagonists of the retinoid acid receptor (RAR) signaling pathway - cell viability counter screen (AID 1159551). Note: nearly all actives have a fitted effect of over 35% in size. The essentials:
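C3RL4 cells were seeded overnight at 37 C, then treated with compounds plus 1 uM (final) retinol for 6 h at 37 C. Viability was read as ATP by CellTiter-Glo luminescence after 30 min at room temperature.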

Test [13] can be described thus: qHTS assay to identify small molecule antagonists of the retinoic acid receptor (RAR) signaling pathway (AID 1159552; note: nearly all actives have a fitted effect of over 50% in size; note: potency is the fitted concentration of half-maximal effect). In short, it runs like this:
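Luminescence from a RARE luciferase reporter in C3RL4 cells served as read-out. Cells received compounds together with 1 uM final retinol and incubated 6 hr at 37 C before detection reagent was added for 30 min at room temperature.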

Test [14] can be described thus: qHTS assay to identify small molecule agonists of the retinoic acid receptor (RAR) signaling pathway (AID 1159553). In short, it runs like this: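 C3RL4 cells carrying a RARE luciferase reporter were plated overnight at 37 C, then exposed to compounds in DMSO for 6 hr at 37 C and 5% CO2. Luminescence was read 30 min after luciferase reagent addition at room temperature.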

Test [15] can be described thus: qHTS assay to identify small molecule agonists of the endoplasmic reticulum stress response signaling pathway (AID 1159516; active = well fitted activation curve with a large enough effect in the signal ratio in the repeat runs, not every such curve was filed as active; the % refers to the signal ratio). The essentials:
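CellSensor ESRE-bla HeLa cells, carrying a beta-lactamase reporter driven by the ER stress response element, were plated overnight and exposed to compounds for 5 hr at 37 C. Reporter activity was read as FRET substrate fluorescence after 2 hr at room temperature.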

Records with an inconclusive call do not appear. A number with no mark means an inactive call. Activity calls are given as the source filed them. Unless noted, calls come from the whole dose curve; as a rule, active = well fitted curve in the direction sought with a large enough effect in the repeat runs; inconclusive = weak or mixed curves; inactive = no such curve, though single readings can be large; an effect the other way counts as inactive or inconclusive.

Chain of Retinoic acid receptor RXR-alpha (Homo sapiens) (P19793 whole entry, looked up): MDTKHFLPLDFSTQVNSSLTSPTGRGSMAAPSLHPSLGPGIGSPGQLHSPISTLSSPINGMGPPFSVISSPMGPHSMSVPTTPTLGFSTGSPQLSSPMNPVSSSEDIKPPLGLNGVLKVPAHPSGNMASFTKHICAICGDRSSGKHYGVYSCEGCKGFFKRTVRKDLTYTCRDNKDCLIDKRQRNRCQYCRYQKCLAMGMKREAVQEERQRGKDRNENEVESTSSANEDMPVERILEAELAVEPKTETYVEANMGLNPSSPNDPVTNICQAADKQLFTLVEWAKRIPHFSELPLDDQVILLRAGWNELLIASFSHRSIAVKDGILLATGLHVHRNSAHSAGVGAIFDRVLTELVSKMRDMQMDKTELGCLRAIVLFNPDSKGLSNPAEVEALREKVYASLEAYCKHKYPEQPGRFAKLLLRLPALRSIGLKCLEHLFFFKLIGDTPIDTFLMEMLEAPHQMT

As to `Cc1ccc(NC(=O)N(C)C)cc1NC(=O)N(C)C`, the Potency result in test [1], in test [2], in test [4], in test [5], in [6] and in test [7] was “inactive” throughout. The Potency entry in test [8], in test [10], in test [11], in test [12] and in [13] was “inactive” throughout. Besides, the compound was called inactive in [3] and in test [9].
Turning to `CCCCCCCC(=O)OCCCCCC`, the Potency entry in [1], in [2], in test [4], in test [5], in test [6] and in [7] was “inactive” in each case. The Potency result in [8], in test [10], in [11], in test [12], in [13] and in test [14] was “inactive” in each case. For the same compound, the outcome in test [3] and in [9] was inactive.
With `COc1ccc(N)c([N+](=O)[O-])c1`, the Potency entry in test [1], in test [2], in test [4], in test [5], in [6] and in test [7] was “inactive” in each case. For the same compound, the Potency result in test [8], in [10], in [11], in [12], in [13] and in [14] was “inactive” throughout. In addition, the outcome in [3] and in test [9] was inactive.
With `CCOC(=O)N1CCC(Nc2ccc(Cl)cc2N)CC1`, the Potency entry in [1], in test [2], in test [4], in test [5], in test [6] and in [7] was “inactive” each time. Besides, the Potency entry in test [8], in [10], in test [11], in test [12] and in test [14] was “inactive” in each case. Besides, the result in test [3] and in [9] was inactive.
Take `CN(C)CC/C=C1\c2ccccc2Sc2ccc(Cl)cc21`: in test [3], the outcome was inactive. The Potency result in [4], in test [15] and in test [8] was “inactive” each time. Also, the Potency in [13] is 29.8 µM (active).
On to `CCOC(=O)c1c(N)sc2c1CCN(Cc1ccccc1)C2`, for which the Potency result in test [1], in test [4], in test [5], in test [6], in test [7] and in test [8] was “inactive” throughout. The Potency result in [10], in [11], in [12], in [13] and in test [14] was “inactive” throughout. The compound was classed as inactive in [3] and in test [9].
Turning to `COC(=O)c1sccc1S(N)(=O)=O`, the Potency result in test [1], in test [2], in test [4], in test [5], in test [6] and in test [7] was “inactive” each time. Besides, the Potency result in [8], in [10], in [11], in test [12] and in test [13] was “inactive” each time. The outcome in test [3] and in test [9] was inactive.
Regarding `FC(F)(F)C(F)(F)C(F)(F)C(F)(F)CCI`, the Potency entry in test [1], in test [4], in test [5], in [6], in test [7] and in test [8] was “inactive” in each case. Moreover, the Potency entry in test [10], in [11], in test [12], in [13] and in [14] was “inactive” throughout. Besides, the call in test [3] and in [9] was inactive.
`CC1CCCC(=O)C1=O` (stereo not given): the Potency result in [1], in [2], in [4], in test [5], in [6] and in [7] was “inactive” each time. Further, the Potency result in test [8], in test [10], in test [11], in [12] and in test [13] was “inactive” in each case. In addition, the compound was called inactive in test [3] and in [9].
In the case of `O=C(O)c1ccc(O)cc1O`, the Potency entry in test [1], in test [2], in test [4], in test [5], in test [6] and in test [7] was “inactive” each time. Besides, the Potency result in [8], in test [10], in test [11], in test [12], in test [13] and in [14] was “inactive” throughout. For the same compound, the compound was classed as inactive in test [3] and in test [9].
